7 compounds from PubChem BioAssay AID2284385 (EPA ToxCast) can be followed below.

The source made the active and inactive calls. Rule for the calls: active = hit-call score of the fitted dose curve at least 0.9, where 1 is the maximum; inactive = score below 0.9.

human Peroxisome proliferator-activated Receptor alpha (PPARa), PPARA (gene 5465), sequence (Q07869 whole entry, looked up): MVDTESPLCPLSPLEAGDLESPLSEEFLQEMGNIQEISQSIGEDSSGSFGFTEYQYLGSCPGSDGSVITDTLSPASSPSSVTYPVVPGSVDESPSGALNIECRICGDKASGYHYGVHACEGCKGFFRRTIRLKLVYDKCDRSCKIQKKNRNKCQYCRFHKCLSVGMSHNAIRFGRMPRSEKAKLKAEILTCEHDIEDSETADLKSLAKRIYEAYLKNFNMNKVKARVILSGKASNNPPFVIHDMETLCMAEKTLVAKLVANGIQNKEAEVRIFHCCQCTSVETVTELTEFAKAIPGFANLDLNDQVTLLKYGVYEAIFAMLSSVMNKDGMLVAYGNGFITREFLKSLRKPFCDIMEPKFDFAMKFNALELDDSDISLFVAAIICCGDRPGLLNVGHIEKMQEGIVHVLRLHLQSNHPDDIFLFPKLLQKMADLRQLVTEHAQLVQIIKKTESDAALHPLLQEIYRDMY

For this experiment, the target named is human Peroxisome proliferator-activated Receptor alpha (PPARa), PPARA (gene 5465) (UniProt Q07869). The experiment is described as follows: ERF_TW_NR_COA_hPPARA: Eurofins (ERF) Nuclear Receptor (NR) Functional Coactivator Assay for human Peroxisome proliferator-activated Receptor alpha (PPARa) Agonism & Antagonism, conducted at Taiwan lab site. The procedure:
ERF_TW_NR_COA_hPPARA is a biochemical, single-readout assay that uses extracted gene-proteins in a cell-free assay. Measurements were taken 3 hours after chemical dosing in a 96-well plate. See PPARalpha Human NHR Functional Agonist Coactivator Assay, Panlabs.ERF_TW_NR_COA_hPPARA is an assay component calculated from the ERF_TW_NR_COA_hPPARA assay. It is designed to measure FRET using a type of binding reporter as detected by fluorescence intensity of GW7647 with fluorimetry technology.Data from the assay component ERF_TW_NR_COA_hPPARA was analyzed at the assay endpoint, ERF_TW_NR_COA_hPPARA, in the positive analysis fitting direction relative to DMSO as the negative control and baseline of activity. Using a type of binding reporter, gain-of-signal activity can be used to understand changes in binding as they relate to gene PPARA. To generalize the intended target to other relatable targets, this assay endpoint is annotated to the nuclear receptor intended target family, where the subfamily is non-steroidal.
Human recombinant peroxisome proliferators-activated receptor alpha (PPARA, PPARa, PPAR-alpha) hPPAR, NR1C1) receptors expressed in insect are used. Test compound and/or vehicle is incubated with the 2.5 nM receptors and binding buffer in modified kit buffer pH 7.4 for 3 hours at RT. Determination of the amount of complex formed is read microplate reader (excitation:337 nm, emission: 520/490 nm). Test compound-induced increase fluorescence by 50 percent or more (>/=50%) relative to the 1 uM GW7647 response indicates possible PPARa receptor agonist activity. Test compound-induced inhibition of 20 nM GW7647-induced fluorescence response by 50 percent or more (>/=50%) indicates receptor antagonist activity.
The AC50 is the midpoint of the concentration-response curve, whichever way the signal moves. Take `O=C(Cl)C(F)(F)C(F)(F)C(F)(F)C(F)(F)C(F)(F)C(F)(F)F`: the AC50 was 31.6 µM (active).
Consider `O=C(O)C(F)(F)C(F)(F)C(F)(F)C(F)(F)C(F)(F)C(F)(F)C(F)F`, for which the concentration at half-maximal activity (AC50) was 31.1 µM (active).
`O=C(O)C(F)(F)C(F)(F)C(F)(F)C(F)(F)C(F)(F)C(F)(F)C(F)(F)C(F)(F)Cl`: the result was inactive.
Same read-out and setting: in the case of `O=C(O)CCC(F)(F)C(F)(F)C(F)(F)F` it was “inactive”; in that of `O=C(CC(=O)C(F)(F)C(F)(F)C(F)(F)F)c1cccs1`, “inactive”.
For the compound `CC(C)(Oc1ccc(C(=O)c2ccc(Cl)cc2)cc1)C(=O)O`, the AC50 was 15.7 µM (active).
As for `CN(CCOc1ccc(CC2SC(=O)NC2=O)cc1)c1ccccn1` (configuration not stated), the compound was called inactive.
